# PubChem BioAssay AID743381 (National Center for Advancing Translational Sciences (NCATS), 2014)
# Results filed as inconclusive are left out. Unmarked numbers belong to inactive results. Active and inactive are the calls of the source. The call rests on the fitted dose curve; in most records, active means well fitted inhibition curve with a large enough effect; inconclusive means small, poorly fitted or top-dose-only effect; inactive means flat fitted curve, though single readings scatter.
# Target: Phosphatidylinositol 5-phosphate 4-kinase type-2 alpha (Homo sapiens) (UniProt P48426)
# Test: qHTS for Inhibitors of PI5P4K: PI5P4K-alpha Confirmatory Assay for Probe SAR
# Conditions: Purified PI5P4Kalpha, ADP-Glo luminescence, 60 min; series mostly up to 76.9 µM; activity change, negative = inhibition: at the top concentration
# From the text: In addition to finding PI5P, we discovered the type II phosphatidylinositol 5-phosphate 4-kinase (PI5P4K) family (alpha, beta, gamma isoforms) that catalyze the conversion of PI5P to PI(4,5)P2. Alternatively, PI(4,5)P2 can also be synthesized through phosphatidylinositol-4-phosphate (PI4P) by the type I phosphatidylinositol 4-phosphate 5-kinases (PI4P5K). These PI5P4K enzymes therefore represent one way by which cells can regulate endogenous PI5P levels and play important roles in insulin signaling and in stress responses. […] A qHTS PI5P4Kalpha ADP-Glo assay was developed to identify specific modulators of human PI5P4K, phosphatidylinositol-5-phosphate 4-kinase (Type II PIPK). This assay was screened against the MLSMR containing ~400,000 small molecules (PubChem AID 652105). The same assay was used to validate subsequent Medicinal Chemistry efforts on the active compounds and its analogs. Inhibition of the enzyme activity (signal decrease) is the desired outcome for this assay. Davis et al., PLoS One. 2013; 8(1):e54127. NIH Chemical Genomics Center [NCGC] NIH Molecular Libraries Probe Centers Network [MLPCN] MLPCN Grant: MH096575 Assay Submitter (PI): Atsuo Sasaki, Beth Israel Deaconess Medical Center
# Two microliter of PI5P4Kalpha/substrate buffer (columns 1-2, 5-48) was dispensed into Greiner white solid bottom 1536-well assay plates; column 3 received only PI5P4Kalpha buffer as no substrate control; column 4 receives only substrate buffer as no PI5P4Kalpha controls. Final assay buffer consists of 0.038 M HEPES pH 7.4, 0.28 mM EGTA, 0.1 % CHAPS, and 5% DMSO (final concentration). Compounds were then transferred via Kalypsys pin tool equipped with 1536-pin array. Following addition of compound, 1 uL of ATP (5 uM final concentration) was added to initiate the reaction. ATP was diluted in an assay buffer consisting of 0.02 M HEPES pH 7.4, 60 mM MgCl2, 15 uM ATP, and 0.1% CHAPS. The plates were then incubated at room temperature for 60 minutes. ADP-Glo reagent 1 was added and plates incubated for 45 minutes. ADP-Glo reagent 2 was added and the plates were incubated for 30 minutes. The plates were transferred to a ViewLux high-throughput CCD imager (PerkinElmer) wherein single end-point measurements of luminescence were acquired using a clear filter.
# Sequence of Phosphatidylinositol 5-phosphate 4-kinase type-2 alpha (Homo sapiens) (P48426 whole entry, looked up): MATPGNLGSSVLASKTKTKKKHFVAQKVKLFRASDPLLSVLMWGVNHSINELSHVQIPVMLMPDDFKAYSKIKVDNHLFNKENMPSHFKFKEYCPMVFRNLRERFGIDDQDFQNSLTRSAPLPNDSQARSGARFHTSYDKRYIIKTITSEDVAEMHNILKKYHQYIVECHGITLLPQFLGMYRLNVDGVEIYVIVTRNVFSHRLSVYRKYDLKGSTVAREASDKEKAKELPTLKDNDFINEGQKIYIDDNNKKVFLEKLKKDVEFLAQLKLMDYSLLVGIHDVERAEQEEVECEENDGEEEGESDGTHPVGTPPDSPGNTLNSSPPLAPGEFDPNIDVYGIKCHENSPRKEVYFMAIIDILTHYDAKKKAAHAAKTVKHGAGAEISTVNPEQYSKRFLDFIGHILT
Structure (SMILES),Potency,"activity change, negative = inhibition [%]"
O=C1Nc2ccccc2/C1=C\c1cc(Br)c(O)c(Br)c1,1220 nM (active),
O=C1Nc2ccccc2/C1=C/c1cc(Cl)c(O)c(Cl)c1,867 nM (active),
COc1cc(/C=C2\C(=O)Nc3ccccc32)ccc1O,19400 nM (active),
O=C1Nc2ccccc2/C1=C\c1ccc([N+](=O)[O-])cc1,2740 nM (active),
O=C1Nc2ccccc2/C1=C/c1ccc[nH]1,,11
O=C1Nc2ccccc2/C1=C\c1cc(F)c(O)c(F)c1,487 nM (active),
Cc1cccc2c1NC(=O)/C2=C/c1cc(Cl)c(O)c(Cl)c1,547 nM (active),
O=C1Nc2ccccc2/C1=C\c1ccc(O)cc1,24400 nM (active),
O=C1Nc2ccccc2/C1=C/c1cccc(C(=O)O)c1,10900 nM (active),
O=C1Nc2ccccc2/C1=C\c1ccc(O)c(F)c1,2180 nM (active),
COc1cc(/C=C2/C(=O)Nc3ccccc32)cc(OC)c1O,30700 nM (active),
O=C1Nc2ccccc2C12CC2c1cc(Cl)c(O)c(Cl)c1 (centres undefined),10900 nM (active),
COc1ccc(/C=C2/C(=O)Nc3ccccc32)cc1O,772 nM (active),
O=C1Nc2cccc(Cl)c2/C1=C\c1cc(Cl)c(O)c(Cl)c1,3070 nM (active),
